The subject of this assay is MDA-MB-468 breast. The assay can be described thus: NCI-60 one-dose screen, 48 h (100 = growth as untreated, 0 = no growth, -100 = all killed). Particulars: 10 µM unless noted.

“And” between values parts separate entries of the source, which are not always exact repeats. Equal values may be shown once. Compounds without any hit were thinned out: in the full panel of roughly 83,000, 20% have a hit.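 Single-dose data. Exposure time 48 hours. Values below 10 considered active.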 Values without a mark were called inactive. The source made the active and inactive calls.

For `Cc1cc2c(F)c(Oc3ncnn4cc(OC[C@@H](C)OC(=O)[C@H](C)N)c(C)c34)ccc2[nH]1`, the growth is 71.5%.
As for `CC/C=C\C[C@H](O)C/C=C1/C(=O)C(Cl)=C[C@@H]1C/C=C\CCCC(=O)O`, the growth was 41.1%.
With `COc1ccc(C2CC(=O)Nc3c2c(C)nn3-c2nc3ccccc3[nH]2)cc1OC` (stereo not given) the figure was 59.6%.
As for `Nc1c(C(=O)Nc2cccc3ccccc23)sc2nc3c(cc12)CCCCCC3`, the growth was 30.7%.
Turning to `CNCCCn1c2c(c3ccc([N+](=O)[O-])cc3c1=O)C(=O)c1cc(OC)cnc1-2`, the growth is -39.5% (active).
Regarding `Nc1ccc(-c2cccs2)cc1NC(=O)c1ccc(CCCC(=O)Nc2ccc(C3CC3N)cc2)cc1` (stereo not given), the growth was 69.6%.
Take `COc1ccc(N=Nc2nccs2)c(O)c1`: the growth is 18.6%.
With `Fc1ccccc1Nc1ccc2nnc(-c3ccncc3)n2n1` the figure was 105%; with `CCOc1ccc(/C=N/Nc2cc(C)nc3ccc(Cl)cc23)cc1`, -9.24% (active); with `O=C1NN(c2ccccc2)C(c2ccc3c(c2)OCO3)N2CCC[C@@H]12` (stereo not given in full), 121%.
As for `O=C(N/N=C/c1ccccc1O)c1ccccc1Nc1ccnc(C(F)(F)F)c1`, the growth was -18.4% (active).
Turning to `O=C1C=Cc2ncccc2C1=O`, the growth was 64.5%.
On to `Clc1ncnc2nc[nH]c12`, for which the growth was 108%.
In the case of `Cc1ccc(/C(N)=N/C(N)=N/c2nc3ccccc3s2)cc1`, the growth is 88.8%.
Take `COc1cnc2c(c1)C(=O)c1c-2n(CCCN2CCN(C)CC2)c(=O)c2cc([N+](=O)[O-])ccc12`: the growth was -57.9% (active).
With `COc1ccc(-c2nc3sc(-c4ccc(Cl)cc4)cn3n2)cc1`, the growth is 33.4%.
With `O=C(OCc1ccccc1)c1ccccc1` the figure was 95% and 74.9%.
With `O=C(/C(=C/c1ccc([N+](=O)[O-])cc1)c1ccccc1)c1ccccc1`, the growth is 51.4%.
For the compound `O=C(/C=C/c1ccc(B(O)O)cc1)/C=C/c1ccc(B(O)O)cc1`, the growth is 1.24% (active).
Take `NCCCc1nnc(CCC(=O)c2nc3ccccc3[nH]2)o1`: the growth was 107%.
`CCOC(=O)Sc1ncnc2nc[nH]c12`: the growth was 75.3%.
Turning to `O=C1c2ccccc2C(=O)c2c(NCCN=Cc3c(O)ccc4ccccc34)cccc21`, the growth was 84.5%.
For the compound `CCOc1ccccc1C(=O)OCC(=O)Nc1cccc(S(=O)(=O)N(C)C)c1`, the growth was 84.7%.
Consider `CCn1c(Sc2nnc(NC(=O)CCN3CCCC3)s2)nc2c1c(=O)n(C)c(=O)n2C`, for which the growth was 101%.
As for `Nc1[nH]n2cc(-c3ccccc3)nc2c1N=Nc1ccc(S(N)(=O)=O)cc1`, the growth is 32.6%.
The same measure for `Cc1cccc[n+]1C1c2ccccc2-c2ccccc21`: 68.5%; for `O=c1ccc2ccc(OCCN3CCCCC3)cc2o1`: 105%; for `COc1ccccc1N1CCN(C2=C(Cl)C(=O)c3ncccc3C2=O)CC1`: -55.3% (active).
In the case of `O=c1c2cccc3c(Nc4ccc(Br)cn4)ccc(c32)c2nc3ccccc3n12`, the growth was -64.7% (active).
The same measure for `Clc1cc2c(nn1)Nc1ccccc1S2`: 96.9%; for `CCCCCCCCCCC(C(O)c1ccccc1)N1CCCCC1` (stereo not given): -21.9% (active); for `O=S1(=O)N(Cc2ccccc2)[C@@H](Cc2ccccc2)[C@H](O)[C@H](O)[C@H](Cc2ccccc2)N1Cc1ccccc1`: -27.7% (active).
On to `COC(=O)c1cc(-c2ccc(C)cc2)n(C(=O)CSc2nc3sc(C(N)=O)c(C)c3c(=O)n2Cc2ccccc2)n1`, for which the growth is 107%.
As for `C=C(C)[C@@H]1CC[C@]2(C)[C@H](CC=C3[C@@H]4CC(C)(C)CC[C@]4(C(=O)NCC#CCN4CCN(C)CC4)CC[C@]32C)[C@@]1(C)CCC#N`, the growth is 47.9%.
Take `O=C1c2ccccc2-c2c1c1ccncc1c(=O)n2CCCn1ccnc1`: the growth is 28%.
On to `CCCCCCCCCCCCCCCCOP(=O)([O-])OCC[N+](C)(C)C`, for which the growth was -24% (active).
Consider `COc1cc2cc(Oc3ccc(NC(=O)c4cc(C(F)(F)F)cc(C(F)(F)F)c4)cc3)c(C)nc2cc1OCCN1CCOCC1`, for which the growth is 66.9%.
In the case of `O=C1Nc2ccccc2/C1=C/c1cn(C(=O)c2c(Cl)cccc2Cl)c2ccccc12`, the growth is 32.7%.
For the compound `Cc1cc(Br)ccc1-n1cc(C#N)c(N)c1C(=O)c1ccc(Br)cc1`, the growth is 93.4%.
Take `CCOC(=O)c1cn2c3c(cccc3c1=O)C(=O)/C(=C/c1cccc(Cl)c1Cl)C2`: the growth is 106%.
